# According to PubChem BioAssay (Tox21):
# Unmarked numbers belong to inactive results. A call without a number means that no potency is given here. Calls of active or inactive are those of the source. Unless noted, calls come from the whole dose curve; as a rule, active = well fitted curve in the direction sought with a large enough effect in the repeat runs; inconclusive = weak or mixed curves; inactive = no such curve, though single readings can be large; an effect the other way counts as inactive or inconclusive.
# Experiments:
# [1] = qHTS assay for small molecules that induce genotoxicity in human embryonic kidney cells expressing luciferase-tagged ATAD5 (AID 651632); note: nearly all actives have a fitted effect of over 15% in size; note: potency is the fitted concentration of half-maximal effect
# In short: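 Luminescent reporter readout, HEK293T ATAD5-luc line: 16 hr drug exposure (37C, 5% CO2) followed by Amplite, 30 min RT.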
# [2] = qHTS assay for small molecules that induce genotoxicity in human embryonic kidney cells expressing luciferase-tagged ATAD5 - cell viability (AID 651634; calls by dose curve; note: nearly all actives have a fitted effect of over 25% in size)
# In short: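 Viability read: CellTiter-Fluor fluorescence, 30 min at 37C. Cells: HEK293T, luciferase-tagged ATAD5. Exposure: 15.5 hr, 37C, 5% CO2, compound or DMSO vehicle.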
# [3] = qHTS assay to test for compound auto fluorescence at 535 nm (green) in HEK293 cells (AID 720680)
# [4] = qHTS assay to test for compound auto fluorescence at 460 nm (blue) in HepG2 cell free culture (AID 720685)
# In short: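 Compound (23 nL) or DMSO pinned into cell-free MEM with 10% FBS; blue fluorescence read at 405/460 nm excitation/emission, expressed as auto-fluorescence equivalency to triamterene.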
# [5] = target: Glucocorticoid receptor (Homo sapiens) (UniProt P04150); assay: qHTS assay to identify small molecule antagonists of the glucocorticoid receptor (GR) signaling pathway (AID 720692; active = well fitted inhibition curve with a large enough effect in the signal ratio in the repeat runs, not every such curve was filed as active; inconclusive = weak or mixed curves, or effect the other way; inactive = no such curve, though single readings can be large or run the other way; the % refers to the signal ratio; note: potency is the fitted concentration of half-maximal effect)
# In short: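 Inhibition of glucocorticoid signalling is measured in HeLa cells with a GRE-controlled beta-lactamase reporter; cells are co-treated with compound and 5 nM dexamethasone (final) for 18 h before FRET substrate readout.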
# [6] = qHTS assay for identifying genotoxic compounds that show differential cytotoxicity against isogenic chicken DT40 cell lines with known DNA damage response pathways - wild type cell line (AID 743012); note: nearly all actives have a fitted effect of over 60% in size; note: potency is the fitted concentration of half-maximal effect
# In short: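 First, wild type DT40 cells were plated at 300 per well and equilibrated about 0.5 h at 37 C/5% CO2. Next, compounds in DMSO were added and exposure lasted 40 h. Finally, CellTiter-Glo was added for 30 min at room temperature and luminescence recorded.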
# [7] = qHTS assay to identify small molecule antagonists of the androgen receptor (AR) signaling pathway using the MDA cell line - cell viability counter screen (AID 743041; note: nearly all actives have a fitted effect of over 45% in size)
# In short: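 Same-well cytotoxicity was assessed by CellTiter-Fluor in MDA-kb2 AR-luc cells after 16 h of compound treatment under R1881 agonism.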
# [8] = qHTS assay to identify small molecule antagonists of the estrogen receptor alpha (ER-alpha) signaling pathway using the BG1 cell line (AID 743080; calls by dose curve;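 note: BG1 cells stimulated with 17beta-estradiol alongside compound; nearly all actives have a fitted effect of over 25% in size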; note: potency is the fitted concentration of half-maximal effect)
# In short: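 Seeding, 24 h rest, compound transfer from DMSO, 17beta-estradiol addition, 21.5 h incubation, CellTiter-Fluor (30 min, 37 C), then ONE-Glo (30 min, room temperature): this sequence was run on BG1-Luc-4E2 reporter cells.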
# [9] = qHTS assay to identify small molecule antagonists of the estrogen receptor alpha (ER-alpha) signaling pathway using the BG1 cell line - cell viability counter screen (AID 743081);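 note: compound given together with 17beta-estradiol as the ER stimulus; series mostly up to about 70 µM; nearly all actives have a fitted effect of over 45% in size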
# [10] = target: Peroxisome proliferator-activated receptor gamma (Homo sapiens) (UniProt P37231); assay: qHTS assay to identify small molecule agonists of the peroxisome proliferator-activated receptor gamma (PPARg) signaling pathway (AID 743094; active = well fitted activation curve with a large enough effect in the signal ratio in the repeat runs, not every such curve was filed as active; inconclusive = weak or mixed curves, or effect the other way; inactive = no such curve, though single readings can be large or run the other way; the % refers to the signal ratio)
# In short: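 Compounds dissolved in DMSO were added to PPARg UAS-bla HEK293H cells for 17 h at 37C, and reporter expression was quantified by fluorescence intensity after 1 h with LiveBLAzer B/G FRET substrate.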
# [11] = qHTS assay to identify small molecule phospholipidosis (PLD) inducers (AID 1259344; active = well fitted curve in the direction sought with a large enough effect; inconclusive = small, poorly fitted or top-dose-only effect, or another doubt; inactive = no such curve, though single readings can be large; an effect the other way counts as inactive or inconclusive)
# In short: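 Quantitative HTS in HepG2: compound plus LipidTOX Red dye for 24 h, paraformaldehyde fixation with Hoechst 33342, widefield high-content imaging; amiodarone as positive and DMSO as negative control.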
# [12] = qHTS assay for small molecule agonists of the p53 signaling pathway (AID 651631; calls by dose curve; note: nearly all actives have a fitted effect of over 15% in size)
# In short: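 HCT-116 cells carrying a beta-lactamase reporter under p53 response elements were dosed with compound for 16 h at 37 °C. LiveBLAzer B/G FRET substrate was then added for 2 h at room temperature, and fluorescence intensity was read to detect pathway agonism.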
# [13] = qHTS assay to identify small molecule antagonists of the thyroid receptor (TR) signaling pathway - cell viability counter screen (AID 743064); note: nearly all actives have a fitted effect of over 50% in size; note: potency is the fitted concentration of half-maximal effect
# In short: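 GH3.TRE-Luc rat pituitary cells dosed after 4 hr plating, co-stimulated with T3 at 1 nM final, incubated 23.5 h at 37 C. Viability measured in the same wells by CellTiter-Fluor fluorescence after 30 min further at 37 C.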
# [14] = qHTS assay to identify small molecule antagonists of the thyroid receptor (TR) signaling pathway (AID 743065); note: nearly all actives have a fitted effect of over 55% in size; note: potency is the fitted concentration of half-maximal effect
# In short: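 GH3.TRE-Luc rat pituitary cells (two TREs driving luciferase) were dosed with compound, then stimulated with 1 nM T3 (final) for 23.5 h at 37 C. ONE-Glo luminescence was the read-out, with CellTiter-Fluor fluorescence as the cytotoxicity counter-screen.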
# [15] = test system: thyroid hormone receptor (rat, GH3 cells); assay: qHTS assay to identify small molecule agonists of the thyroid receptor (TR) signaling pathway (AID 743066; calls by dose curve)
# [16] = target: Estrogen receptor (Homo sapiens) (UniProt P03372); assay: qHTS assay to identify small molecule antagonists of the estrogen receptor alpha (ER-alpha) signaling pathway (AID 743069; active = well fitted curve in the direction sought with a large enough effect in the signal ratio in the repeat runs, not every such curve was filed as active; inconclusive = weak or mixed curves, or effect the other way; inactive = no such curve, though single readings can be large or run the other way; the % refers to the signal ratio; note: potency is the fitted concentration of half-maximal effect)
# In short: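 Reporter cells (ER-alpha-bla, HEK293 background) are conditioned overnight in stripped-serum medium (2% charcoal-stripped FBS). Compound and 17beta-estradiol exposure runs 18 hr at 37C, 5% CO2.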
# [17] = target: Estrogen receptor (Homo sapiens) (UniProt P03372); assay: qHTS assay to identify small molecule agonists of the estrogen receptor alpha (ER-alpha) signaling pathway (AID 743075; calls by dose curve;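 note: HEK293 GripTite cells with ER-alpha and UAS-driven beta-lactamase reporter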)
# [18] = target: Estrogen receptor (Homo sapiens) (UniProt P03372); assay: qHTS assay to identify small molecule agonists of the estrogen receptor alpha (ER-alpha) signaling pathway using the BG1 cell line (AID 743079); note: nearly all actives have a fitted effect of over 20% in size; note: potency is the fitted concentration of half-maximal effect
# [19] = qHTS assay for small molecule disruptors of the mitochondrial membrane potential (AID 720635); note: potency is the fitted concentration of half-maximal effect
# In short: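 HepG2 cells exposed to compound 1 hr at 37C, then Mito-MPS dye 30 min. Ratio read of aggregate (540/590 nm) versus monomer (490/535 nm) fluorescence.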
# [20] = qHTS assay for identifying genotoxic compounds that show differential cytotoxicity against isogenic chicken DT40 cell lines with known DNA damage response pathways - Rev3 mutant cell line (AID 743014); note: nearly all actives have a fitted effect of over 55% in size; note: potency is the fitted concentration of half-maximal effect
# Chain of Glucocorticoid receptor (Homo sapiens) (P04150 whole entry, looked up): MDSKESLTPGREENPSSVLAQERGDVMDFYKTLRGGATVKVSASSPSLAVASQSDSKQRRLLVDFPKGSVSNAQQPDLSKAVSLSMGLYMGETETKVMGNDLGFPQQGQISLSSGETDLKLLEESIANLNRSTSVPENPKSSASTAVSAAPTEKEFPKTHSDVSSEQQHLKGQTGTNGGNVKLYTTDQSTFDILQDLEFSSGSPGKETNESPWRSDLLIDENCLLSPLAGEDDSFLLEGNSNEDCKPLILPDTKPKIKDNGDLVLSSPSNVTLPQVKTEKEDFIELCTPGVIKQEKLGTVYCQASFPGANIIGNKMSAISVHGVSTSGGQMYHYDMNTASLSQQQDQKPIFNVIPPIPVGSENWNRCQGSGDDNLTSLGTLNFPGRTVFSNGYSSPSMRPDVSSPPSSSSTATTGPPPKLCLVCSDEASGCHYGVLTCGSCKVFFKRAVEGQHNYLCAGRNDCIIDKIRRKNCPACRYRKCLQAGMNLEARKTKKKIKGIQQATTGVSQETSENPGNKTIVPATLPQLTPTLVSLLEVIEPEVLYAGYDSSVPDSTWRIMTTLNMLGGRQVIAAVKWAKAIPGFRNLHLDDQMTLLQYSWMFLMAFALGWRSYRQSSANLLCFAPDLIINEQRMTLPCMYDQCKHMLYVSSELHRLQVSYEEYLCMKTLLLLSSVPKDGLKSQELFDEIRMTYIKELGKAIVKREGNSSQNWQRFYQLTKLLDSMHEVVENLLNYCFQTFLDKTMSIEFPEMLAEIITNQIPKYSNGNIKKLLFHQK
# Chain of Estrogen receptor (Homo sapiens) (P03372 whole entry, looked up): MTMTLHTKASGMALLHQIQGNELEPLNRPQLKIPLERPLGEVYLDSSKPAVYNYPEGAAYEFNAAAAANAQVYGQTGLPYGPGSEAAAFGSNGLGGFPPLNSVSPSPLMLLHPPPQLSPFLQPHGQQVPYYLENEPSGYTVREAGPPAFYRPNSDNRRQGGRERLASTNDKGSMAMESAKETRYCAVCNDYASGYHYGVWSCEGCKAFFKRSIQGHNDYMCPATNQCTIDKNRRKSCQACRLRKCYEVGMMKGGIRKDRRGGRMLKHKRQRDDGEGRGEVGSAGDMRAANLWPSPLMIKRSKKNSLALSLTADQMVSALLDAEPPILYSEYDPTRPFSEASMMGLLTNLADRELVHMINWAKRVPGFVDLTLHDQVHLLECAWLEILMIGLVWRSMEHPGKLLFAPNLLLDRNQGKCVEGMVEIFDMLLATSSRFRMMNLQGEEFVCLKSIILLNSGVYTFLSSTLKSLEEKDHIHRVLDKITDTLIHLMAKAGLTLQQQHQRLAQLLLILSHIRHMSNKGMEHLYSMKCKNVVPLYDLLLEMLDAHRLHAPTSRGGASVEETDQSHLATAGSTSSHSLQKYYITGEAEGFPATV
# Chain of Peroxisome proliferator-activated receptor gamma (Homo sapiens) (P37231 whole entry, looked up): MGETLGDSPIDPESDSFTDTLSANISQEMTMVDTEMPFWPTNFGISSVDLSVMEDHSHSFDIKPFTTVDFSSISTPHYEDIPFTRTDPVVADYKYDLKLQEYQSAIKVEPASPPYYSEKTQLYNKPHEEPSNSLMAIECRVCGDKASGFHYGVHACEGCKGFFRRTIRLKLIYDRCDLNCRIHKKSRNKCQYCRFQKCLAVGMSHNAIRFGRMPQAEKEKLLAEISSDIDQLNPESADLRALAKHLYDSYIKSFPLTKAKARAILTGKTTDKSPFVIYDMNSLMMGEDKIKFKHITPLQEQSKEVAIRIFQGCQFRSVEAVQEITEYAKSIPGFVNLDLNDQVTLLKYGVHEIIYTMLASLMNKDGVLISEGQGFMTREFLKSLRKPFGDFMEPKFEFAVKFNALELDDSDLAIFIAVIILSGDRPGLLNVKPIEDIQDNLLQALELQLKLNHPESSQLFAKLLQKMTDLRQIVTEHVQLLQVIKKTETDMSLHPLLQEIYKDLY
smiles,measurement,setting,value
Clc1ccc(C(Cn2ccnc2)OCc2csc3c(Cl)cccc23)c(Cl)c1 (stereo unspecified),Potency,[1],inactive
same,Potency,[2],inactive
same,Potency,[3],inactive
same,Potency,[4],inactive
same,Potency,[5],inactive
same,Potency,[6],12.7 µM (active)
same,Potency,[7],inactive
same,Potency,[8],inactive
same,Potency,[9],inactive
same,Potency,[10],inactive
same,Potency,[11],inactive
CNC(C)CC1CCCCC1 (stereo unspecified),Potency,[12],inactive
same,Potency,[1],inactive
same,Potency,[2],inactive
same,Potency,[4],inactive
same,Potency,[5],inactive
same,Potency,[7],inactive
same,Potency,[13],inactive
same,Potency,[14],inactive
same,Potency,[15],inactive
same,Potency,[16],inactive
same,Potency,[17],inactive
same,Potency,[18],inactive
same,Potency,[8],inactive
same,Potency,[10],inactive
same,Potency,[11],inactive
c1ccc(C2(N3CCCC3)CCCCC2)cc1,Potency,[1],inactive
same,Potency,[19],19.7 µM (active)
same,Potency,[3],inactive
same,Potency,[4],inactive
same,Potency,[6],5.31 µM (active)
same,Potency,[20],8.41 µM (active)
same,Potency,[13],16.8 µM (active)
same,Potency,[14],13.3 µM (active)
same,Potency,[17],inactive
same,Potency,[18],inactive
same,Potency,[8],inactive
same,Potency,[9],inactive
same,Potency,[11],inactive
CN[C@]1(c2ccccc2Cl)CCCCC1=O,Potency,[12],inactive
same,Potency,[1],inactive
same,Potency,[2],inactive
same,Potency,[19],inactive
same,Potency,[4],inactive
same,Potency,[5],inactive
same,Potency,[6],inactive
same,Potency,[20],inactive
same,Potency,[7],inactive
same,Potency,[13],inactive
same,Potency,[14],inactive
same,Potency,[15],inactive
same,Potency,[16],inactive
same,Potency,[17],inactive
same,Potency,[18],inactive
same,Potency,[8],inactive
same,Potency,[9],inactive
same,Potency,[10],inactive
same,Potency,[11],inactive
CC(C)=CCN1CC[C@]2(C)c3cc(O)ccc3C[C@H]1[C@H]2C,Potency,[12],inactive
same,Potency,[1],inactive
same,Potency,[2],inactive
same,Potency,[19],inactive
same,Potency,[4],inactive
same,Potency,[6],24.3 µM (active)
same,Potency,[20],27.3 µM (active)
same,Potency,[13],inactive
same,Potency,[15],inactive
same,Potency,[16],inactive
same,Potency,[17],inactive
same,Potency,[18],30.6 µM (active)
same,Potency,[8],inactive
same,Potency,[9],inactive
same,Potency,[10],inactive
same,PLD induction,[11],-0.374% [at 3.15 µM]
NCC[C@H](O)C(=O)N[C@@H]1C[C@H](N)[C@@H](O[C@H]2O[C@H](CN)[C@@H](O)[C@H](O)[C@H]2N)[C@H](O[C@@H]2O[C@H](CO)[C@@H](O)[C@H]2O)[C@H]1O,Potency,[1],inactive
same,Potency,[2],inactive
same,Potency,[3],inactive
same,Potency,[4],inactive
same,Potency,[6],inactive
same,Potency,[20],inactive
same,Potency,[7],inactive
same,Potency,[13],inactive
same,Potency,[14],inactive
same,Potency,[15],inactive
same,Potency,[17],inactive
same,Potency,[18],inactive
same,Potency,[8],inactive
same,Potency,[9],inactive
same,Potency,[10],inactive
same,Potency,[11],inactive
CC(N)Cc1ccc2c(c1)OCO2 (stereo unspecified),Potency,[12],inactive
same,Potency,[1],inactive
same,Potency,[2],inactive
same,Potency,[19],inactive
same,Potency,[3],inactive
same,Potency,[4],inactive
same,Potency,[6],inactive
same,Potency,[20],inactive
same,Potency,[7],inactive
same,Potency,[13],inactive
same,Potency,[14],inactive
same,Potency,[15],inactive
same,Potency,[17],inactive
same,Potency,[18],inactive
same,Potency,[8],inactive
same,Potency,[9],inactive
same,Potency,[10],inactive
same,PLD induction,[11],-3.76% [at 1.53 µM]
O=C(NC(=O)c1c(F)cccc1F)Nc1ccc(Cl)c(Oc2ncc(C(F)(F)F)cc2Cl)c1,Potency,[2],inactive
same,Potency,[19],2.98 µM (active)
same,Potency,[4],inactive
same,Potency,[7],inactive
same,Potency,[14],inactive
same,Potency,[15],inactive
same,Potency,[16],inactive
same,Potency,[17],inactive
same,Potency,[18],inactive
same,Potency,[8],inactive
same,Potency,[9],inactive
same,Potency,[10],inactive
same,Potency,[11],inactive
c1ccc2c(c1)Sc1ccccc1N2C[C@@H]1CN2CCC1CC2,Potency,[12],inactive
same,Potency,[1],inactive
same,Potency,[19],inactive
same,Potency,[4],inactive
same,Potency,[5],inactive
same,Potency,[20],inactive
same,Potency,[7],inactive
same,Potency,[9],inactive
same,Potency,[10],inactive
same,Potency,[11],inactive
CN[C@@H](C)Cc1ccccc1,Potency,[12],inactive
same,Potency,[2],inactive
same,Potency,[19],inactive
same,Potency,[3],inactive
same,Potency,[4],inactive
same,Potency,[20],inactive
same,Potency,[7],inactive
same,Potency,[13],inactive
same,Potency,[14],inactive
same,Potency,[15],inactive
same,Potency,[9],inactive
same,Potency,[11],inactive
CC(=O)[C@@]1(O)CC[C@H]2[C@@H]3CCC4=CC(=O)CC[C@]4(C)C3(F)[C@@H](O)C[C@@]21C (stereo partly specified),Potency,[12],inactive
same,Potency,[1],inactive
same,Potency,[2],inactive
same,Potency,[19],inactive
same,Potency,[3],inactive
same,Potency,[7],inactive
same,Potency,[13],inactive
same,Potency,[14],inactive
same,Potency,[15],inactive
same,Potency,[17],inactive
same,Potency,[18],inactive
same,Potency,[9],inactive
same,Potency,[10],inactive
same,Potency,[11],inactive
C=C[C@H]1CN2CC[C@H]1C[C@@H]2[C@@H](O)c1ccnc2ccccc12,Potency,[1],inactive
same,Potency,[2],inactive
same,Potency,[19],8.41 µM (active)
same,Potency,[3],inactive
same,Potency,[4],inactive
same,Potency,[5],inactive
same,Potency,[7],inactive
same,Potency,[13],inactive
same,Potency,[14],inactive
same,Potency,[15],inactive
same,Potency,[9],inactive
same,Potency,[10],inactive
same,Potency,[11],inactive
N#CC(C#N)=Cc1cc(O)c(O)c(O)c1,Potency,[12],inactive
same,Potency,[1],inactive
same,Potency,[19],5.96 µM (active)
same,Potency,[4],inactive
same,Potency,[6],21.1 µM (active)
same,Potency,[20],26.6 µM (active)
same,Potency,[13],26.6 µM (active)
same,Potency,[15],inactive
same,Potency,[17],inactive
same,Potency,[18],inactive
same,Potency,[8],inactive
same,Potency,[10],inactive
same,Potency,[11],inactive
Cc1nnc2n1-c1ccc(Cl)cc1C(c1ccccc1)=NC2,Potency,[12],inactive
same,Potency,[1],13.3 µM (active)
same,Potency,[2],inactive
same,Potency,[3],inactive
same,Potency,[4],inactive
same,Potency,[5],6.01 µM (active)
same,Potency,[6],inactive
same,Potency,[20],inactive
same,Potency,[7],inactive
same,Potency,[14],26.6 µM (active)
same,Potency,[15],inactive
same,Potency,[16],21.3 µM [inconclusive] (active)
same,Potency,[17],inactive
same,Potency,[8],11.9 µM (active)
same,Potency,[9],inactive
same,Potency,[11],inactive
CC[C@H]1[C@@H]2C[C@H]3[C@@H]4N(C)c5ccccc5[C@]45C[C@@H](C2[C@H]5O)N3[C@@H]1O (stereo partly specified),Potency,[12],inactive
same,Potency,[1],inactive
same,Potency,[2],inactive
same,Potency,[4],inactive
same,Potency,[5],inactive
same,Potency,[20],inactive
same,Potency,[7],inactive
same,Potency,[13],inactive
same,Potency,[14],inactive
same,Potency,[15],inactive
same,Potency,[16],inactive
same,Potency,[17],inactive
same,Potency,[18],inactive
same,Potency,[8],inactive
same,Potency,[9],inactive
same,Potency,[10],inactive
same,Potency,[11],inactive
